PubChem BioAssay AID743343 (Broad Institute, 2014)
Entries with a potency or affinity are not part of this list.

The compounds below were run on Drosophila melanogaster bursicon receptor LGR2 (rickets) (assay: blockers of bursicon-stimulated LGR2 cAMP reporter – cell-based, HEK293, CRE-luciferase reporter, cherry pick, set 2, dose response (AID 743343)). Conditions: bursicon-induced cAMP antagonist; series mostly up to 35 µM; activity change, negative = inhibition: at the top concentration; call rule not given here.

Activity change, negative = inhibition, inactive:
C[C@H](CO)N1C[C@H](C)[C@@H](CN(C)C(=O)Nc2ccc3c(c2)OCO3)Oc2c(cccc2N(C)C)C1=O 35.9%
Cn1nnnc1Sc1ncnc2scc(-c3ccccc3C(F)(F)F)c12 -21.3%
O=C(c1ccc(CSc2nc3ccncc3[nH]2)cc1)N1CCN(c2cccc(Cl)c2)CC1 13.9%
CC(C)CCNC(=O)C(c1ccc(O)cc1)N(Cc1cccs1)C(=O)C1COc2ccccc2O1 (centres undefined) -52.9%
C[C@@H]1CN([C@@H](C)CO)C(=O)c2cccc(NC(=O)Nc3ccc(C(F)(F)F)cc3)c2O[C@H]1CN(C)C(=O)Nc1cccc2ccccc12 -26.2%
CCc1nnc2cccc(Cl)n12 6.38%
COc1cc(CNCCO)cc(Cl)c1OCc1ccc(Cl)cc1Cl 1.33%
COCC#Cc1ccc2c(c1)O[C@H](CN(C)S(=O)(=O)c1cccc(F)c1)[C@@H](C)CN([C@H](C)CO)S2(=O)=O -18.7%
O=C(NCc1ccco1)c1cc(NS(=O)(=O)c2cccc([N+](=O)[O-])c2)ccc1O 42.5%
CO[C@@H]1CN(C)C(=O)c2ccc(NC(=O)C3CC3)cc2OC[C@@H](C)NC[C@@H]1C -7.47%
COc1ccccc1N1CCN(C(=O)c2sc3nc(-c4ccc(F)cc4)cn3c2C)CC1 10.6% [at 16 µM]
O=c1cc(-c2c(F)c(F)c(F)c(F)c2F)oc2ccccc12 37.7% [at 16 µM]
COc1ccc(S(=O)(=O)N2CCN(C(=O)c3ccc(C)o3)CC2)cc1 34.5%
CC[C@H](CO)Oc1cc(NCc2ccc(Cl)c(Cl)c2)c2ncn(C(C)C)c2c1 -13.4%
CC(=O)N1CCc2cc(S(=O)(=O)C(C)CC(=O)NCc3ccco3)ccc21 (centres undefined) 42.8%
C[C@H]1CN([C@@H](C)CO)C(=O)Cc2cc(NC(=O)Nc3ccc(F)cc3)ccc2O[C@H]1CN(C)CC1CCCCC1 -23.3%
CNCc1ccccc1Sc1ccc(O)c(O)c1 -5.29%
CC(=O)c1ccc(S(=O)(=O)N2CCC(NC(=O)Nc3cccc(F)c3)CC2)cc1 17.5%
O=C(C[C@H]1C=C[C@@H](NC(=O)C2CCC2)[C@H](CO)O1)NCCCN1CCOCC1 -11.8%
CC1CN(C(=O)c2cccc(S(=O)(=O)Nc3cc(Cl)ccc3Cl)c2)CC(C)O1 (centres undefined) 23%
C[C@@H]1CN([C@H](C)CO)C(=O)c2cc(NC(=O)Nc3cccc4ccccc34)ccc2O[C@@H]1CN(C)C(=O)Nc1ccccc1 -8.77%
N#C[C@@H]1[C@H](c2ccc(C#CC3CCCCC3)cc2)[C@@H](CO)N1C(=O)c1cccc(F)c1 -28.7% [at 30 µM]
CCC(=O)N(C)C[C@H]1Oc2cc(C#CCC(C)C)ccc2S(=O)(=O)N([C@H](C)CO)C[C@@H]1C -1.03%
Cc1noc(C)c1S(=O)(=O)Nc1cccc2c1O[C@H](CN(C)C(=O)Nc1ccc(F)cc1)[C@H](C)CN([C@H](C)CO)C2=O 1.54%
C[C@@H]1CN([C@@H](C)CO)S(=O)(=O)c2ccc(C3=CCCC3)cc2O[C@H]1CN(C)C(=O)c1ccccc1 -16.4%
CCCCC(=O)N(C)c1c(C)nc2ccc(C(=O)N3CCCCC3)cn12 6.84%
Cn1nnnc1SCC(=O)N1CCN(C(=O)c2ccco2)CC1 37.6%
Cc1ccc(S(=O)(=O)N2CCCc3nc(-c4ccc(F)cc4)ccc32)cc1 17.7%
O=C(c1ccc2c(c1)OCCO2)C1CCN(S(=O)(=O)c2ccc(F)cc2)CC1 39.3%
O=C(Nc1ccc(N2CCOCC2)c(S(=O)(=O)Nc2ccccc2Cl)c1)c1ccc(F)cc1 -14.4%
C[C@H]1CN([C@@H](C)CO)C(=O)c2cc(NC(=O)Nc3ccccc3)ccc2O[C@H]1CN(C)Cc1ccc(-c2ccccc2)cc1 -25%
O=C(Cc1ccncc1)NCC[C@H]1CC[C@H](NC(=O)C2CCCC2)[C@H](CO)O1 -21.3%
COc1cccc(-c2ccc(C3[C@@H]4CN(C(=O)C5CC5)C[C@H]3N4)cc2)c1 (some centres undefined) 0.109%
Cc1ccc(S(=O)(=O)N(C)C[C@H]2Oc3cc(Br)ccc3S(=O)(=O)N([C@H](C)CO)C[C@H]2C)cc1 -10.2%
CC(C)N(C(=O)Nc1ccc2nsnc2c1)C(C)C 3.17%
O=C(CSc1ncnc2[nH]ncc12)Nc1nc(-c2ccc(F)c(F)c2)cs1 -2.35%
COC(=O)c1ccc(Nc2cc(C)nc3ccc(C)cc23)cc1 -10.3%
Cc1ccc2nc(NC(=O)CCCC(=O)O)sc2c1 -25.2%
COc1ccccc1CCn1cnc(-c2ccccc2OC)c1C(C)C -9.99%
